An excerpt weighted towards active compounds, which were near 22% of everything screened.
CYP2C19 inhib: blockers of cytochrome P450 2C19 activity – biochemical, luminescence, ADME assay, primary screen; 96,000 tested, 21% active; AID 778, 2007; inhibition, % at 5 µM; CYP2C19 Supersomes, luciferin-H EGE luminescence, 30 min; P33261;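 active = CYP2C19 inhibition above a set limit at 5 µM in the primary screen, cut at about 50% in these data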;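 note: plate controls were negative control wells for no effect and 2.5 mM tranylcypromine positive control for full effect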
CYP2C19 act: human CYP2C19 activators, primary screen, biochemical, luminescence; 96,000 tested, under 10 active; recombinant CYP2C19, luciferin-H EGE luminescence; active compounds read high; 0 = fully inhibited enzyme, 1 = untreated enzyme; Cytochrome P450 2C19 (Homo sapiens), P33261; AID 1025, 2008; activation factor at 5 µM;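 active = activation factor of at least 2 at 5 µM in the primary screen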;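 note: 0 = wells with 2.5 mM tranylcypromine and 1 = vehicle-only wells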
Measles CPE: compounds protecting cells from measles virus cytopathic effect, primary screen, measles RdRp inhibitor project, single point, MLSMR library, absorbance. protection (pct of control), % at 4 µM. AID 841, 2007. Measles virus-infected cells, CPE protection. 140,000 tested, 1.5% active; in the data active = protection mostly above about 24%, no sharp cut-off; inactive = mostly below about 26%
CYP2C9 activ: human CYP2C9 activators, primary screen, biochemical, luminescence. recombinant CYP2C9, luciferin-H conversion; active compounds read high; factor 1 = untreated enzyme, 0 = blocked. activation factor at 5 µM. 96,000 tested, 1.4% active. AID 1024, 2008;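 active = activation factor of 2 or more for CYP2C9 at a 5 µM dose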;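 note: 0 = sulfaphenazole-blocked wells and 1 = vehicle-only wells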
Target sequence (P11712 whole entry, looked up): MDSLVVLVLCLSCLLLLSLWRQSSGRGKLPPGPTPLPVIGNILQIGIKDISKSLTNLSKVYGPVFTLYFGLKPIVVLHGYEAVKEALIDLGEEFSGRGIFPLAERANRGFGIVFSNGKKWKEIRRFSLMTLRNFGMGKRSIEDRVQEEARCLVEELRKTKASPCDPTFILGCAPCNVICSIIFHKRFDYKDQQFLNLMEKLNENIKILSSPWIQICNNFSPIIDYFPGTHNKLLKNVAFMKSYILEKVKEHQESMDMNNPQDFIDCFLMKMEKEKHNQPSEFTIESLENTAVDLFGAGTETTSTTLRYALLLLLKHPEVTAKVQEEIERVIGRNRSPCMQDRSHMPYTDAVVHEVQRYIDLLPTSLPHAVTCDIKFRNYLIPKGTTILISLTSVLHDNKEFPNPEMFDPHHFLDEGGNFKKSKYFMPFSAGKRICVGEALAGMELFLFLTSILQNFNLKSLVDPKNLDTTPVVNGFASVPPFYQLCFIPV
CYP2C9 inhib: blockers of cytochrome P450 2C9 activity – biochemical, luminescence, ADME assay, primary screen; P11712; CYP2C9 Supersomes, luciferin-H conversion; inhibition, % at 5 µM; 96,000 tested, 20% active; AID 777, 2007;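 active = blocking of liver enzyme CYP2C9 beyond about 50% at 5 µM, limit read from the data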
Numbers without * were called inactive; · = no result given.

SMILES	CYP2C19 inhib	CYP2C19 act	Measles CPE	CYP2C9 activ	CYP2C9 inhib
Fc1ccc(CNC(=S)Nc2ccc(Cl)cc2)cc1	84*	0.2	4	0.9	13
COc1ccccc1CNC(=O)c1ccc2nc3[nH]c4ccccc4c3nc2c1	·	·	7	·	·
Cn1cc(-c2nnnn2-c2ccc(Cl)cc2)c(C(F)(F)F)n1	100*	0	4	0.6	40
Cc1ccc(/C(N)=N/OC(=O)c2ccc(Cl)cc2Cl)cc1	·	·	2	·	·
CSc1n[nH]c(-c2sccc2OCc2ccc(C)cc2)n1	83*	0.2	6	0.4	58*
COc1ccccc1-c1nnc(SCc2nc3ccccc3[nH]2)n1C	80*	0.2	17	0.9	12
O=c1[nH]n(-c2ccccn2)c(=O)c2ccccc12	-9	1.1	4	1.1	-8
COc1cccc(NC(=O)Cn2c(=O)n(CCCC(=O)NCc3ccco3)c(=O)c3ccccc32)c1	30	0.7	7	0.8	18
Cc1nn(-c2ccccc2)c(C)c1C(=O)OCC(=O)NCc1ccco1	18	0.8	5	0.7	26
CC1CCCN(C/C=C/c2ccccc2[N+](=O)[O-])C1 (configuration not stated)	17	0.8	5	1	-2
COC(=O)c1ccc(C)c(NC(=O)CN(c2cc(OC)ccc2OC)S(C)(=O)=O)c1	56*	0.4	2	0.7	29
O=C(O)CN(c1ccc(F)cc1)S(=O)(=O)c1ccc2c(c1)OCCO2	10	0.9	16	0.8	24
Cc1cc(C)c(NC(=S)NC(=O)c2ccc(-c3ccccc3)cc2)c(C)c1	·	·	8	·	·
O=C(CSc1ncnc2c1oc1ccccc12)N1CCc2ccccc2C1	12	0.9	·	0.8	18
Cc1nc(CNS(=O)(=O)c2ccc3c(c2)CCCC3)cs1	39	0.6	6	2.4*	-135
COCCN1C(=O)C(=O)/C(=C(/O)c2ccc(OC(C)C)cc2)C1c1cccnc1 (configuration not stated)	-12	1.1	21	1.1	-8
CCOC(=O)CC1C(=O)NCCN1S(=O)(=O)c1ccc(Cl)c(Cl)c1 (configuration not stated)	20	0.8	10	1	0
COC(=O)c1cc(C#N)c(Oc2ccccc2OC)nc1C	72*	0.3	6	0.5	52*
O=C(CNC(=O)c1ccc(F)cc1)N/N=C/c1ccc(O)c([N+](=O)[O-])c1	·	·	19	·	·
O=C(c1ccc2c(c1)OCO2)N(CC1CCCO1)C1(C(=O)NC2CCCCC2)CCCCC1 (configuration not stated)	70*	0.3	0	0.3	71*
O=C(COC(=O)c1ccccn1)NCc1ccccc1	69*	0.3	14	1	5
O=C(NCCCn1ccnc1)C1CC2CCC1C2 (configuration not stated)	98*	0	15	0.3	74*
CC(C)NC(=O)NC(=O)COC(=O)c1ccc(OC(F)(F)F)cc1	·	·	6	·	·
O=Cc1cn(-c2ccccc2)nc1-c1cc2cc(O)ccc2oc1=O	6	0.9	3	0.2	81*
CCc1ccc(-c2nn(-c3ccccc3)cc2C2SCC(=O)N2Cc2ccco2)cc1 (configuration not stated)	44	0.6	17	0.3	67*
SMILES	CYP2C19 inhib	CYP2C19 act	Measles CPE	CYP2C9 activ	CYP2C9 inhib
Cc1cccc(NC(=O)CN(C)S(=O)(=O)c2ccc(Cl)cc2)n1	33	0.7	21	1.3	-25
Cc1cc(C(=O)COC(=O)C2=COCCO2)c(C)n1-c1ccc2c(c1)OCO2	92*	0.1	18	0.1	85*
CCCC(c1nnnn1CC1CCCO1)N1CCN(c2nc3ccccc3s2)CC1 (configuration not stated)	·	·	5	·	·
Cn1nc(C(F)(F)F)c(C#N)c1N1CCN(c2ccccc2)CC1	69*	0.3	3	0.3	72*
N=c1c(C(=O)NCc2ccc3c(c2)OCO3)cc2c(=O)n3ccccc3nc2n1Cc1cccnc1	46	0.5	15	0.3	67*
Cc1ccc(C(=O)Nc2ccc3nccnc3c2)cc1	8	0.9	3	0.9	8
CCN(CC)S(=O)(=O)c1ccc(-c2nnc3sc4cccc(C)c4n23)cc1	72*	0.3	21	0.2	78*
Cc1cccc(OCCCn2c(CCNC(=O)C(C)C)nc3ccccc32)c1	·	·	6	·	·
COC(=O)c1ccc(CSc2nc3scc(-c4cccs4)c3c(=O)[nH]2)o1	24	0.8	9	0.4	57*
O=S(=O)(NCC1CCCO1)c1ccc(Br)s1 (configuration not stated)	71*	0.3	8	1.1	-15
COCCN(CCOC)S(=O)(=O)c1ccc(C(=O)Nc2nc(-c3ccncc3)cs2)cc1	56*	0.4	9	0.3	69*
COC(=O)c1cc2sccc2n1CC(=O)Nc1ccc(OC)c(OC)c1OC	91*	0.1	24	0.1	88*
CCC(C)NC(=O)c1cnn2c1NC(c1cccs1)CC2C(F)(F)F (configuration not stated)	-22	1.2	3	1.1	-12
Cc1ccc(NC(NC(=O)c2cccs2)C(Cl)(Cl)Cl)cc1 (configuration not stated)	95*	0.1	3	0	99*
COc1ccc(C2(C(=O)Nc3ccc(C(=O)O)cc3)CCOCC2)cc1	-1	1	6	0.9	8
COc1ccc2cc(CN(CC3CCCO3)S(=O)(=O)c3ccc(C(C)=O)cc3)c(=O)[nH]c2c1 (configuration not stated)	35	0.6	11	0.4	60*
CCc1nnc(N/N=C/c2cccs2)n1N	·	·	28	·	·
COC(=O)c1sc2cc(C(F)(F)F)cnc2c1-c1ccccc1	27	0.7	8	0.4	59*
CCc1nc(Nc2ccc3c(c2)OCCO3)c2oc3ccccc3c2n1	40	0.6	3	0.8	21
Cc1cc(C)c(S(=O)(=O)c2ccccc2)c(OC(=O)c2c(Cl)cccc2Cl)n1	35	0.6	5	0.6	37
Cc1cc(C)cc(CC2CC(=O)N(c3ccc4c(c3)OCCO4)C2=O)c1 (configuration not stated)	4	1	14	1.1	-15
COc1ccccc1NC(=S)N1CCc2cc(OC)c(OC)cc2C1	·	·	15	·	·
O=C(Cn1nnc2c(cnn2-c2ccc(F)cc2)c1=O)OC1CCCCC1	62*	0.4	3	0.5	46
CCCNC(=O)CS(=O)Cc1nc(-c2cccc(OC)c2)oc1C (configuration not stated)	7	0.9	15	0.9	6
O=C(CN1C(=O)c2ccccc2C1=O)Nc1sc2c(c1C(=O)NCc1ccco1)CCCC2	19	0.8	62*	0.2	82*
O=C(Nc1ccccc1)OCCNC(=O)c1cccc(Cl)c1	93*	0.1	29*	0.1	87*
Cc1cnc(NC(=O)CSc2nnc(-c3ccccc3)o2)s1	·	·	7	·	·
CCn1c(SC/C=C/c2ccccc2)nnc1-c1cccs1	99*	0	3	0.2	82*
CC(C)NC(=O)C1CCCN(S(=O)(=O)c2ccc(-n3cnnn3)cc2)C1 (configuration not stated)	13	0.9	7	0.5	51*
